Measurements: PubChem BioAssay (EPA / NIEHS)
Values joined by “and” are separate entries in the source; they are usually repeats but may differ in a detail not shown here. Identical values can stand only once. Results filed as inconclusive are left out. Where a structure was tested more than once in an assay, its records may differ in their call. Active and inactive are the calls of the source. The calls were made as follows: active = hit-call score of the fitted dose curve at least 0.9, where 1 is the maximum; inconclusive = response in the unintended direction; inactive = score below 0.9.

Assays:
[1] = LTEA_HepaRG_LDH_cytotoxicity: Cytotoxicity Assessment in the Life Technologies and Expression Analysis (LTEA) Assay (AID 2283563);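 as to AC50: LDH activity released into spent culture medium as a marker of cell death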
How it was run: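 Human HepaRG hepatic cells are treated with test chemicals for 48 h at up to 100 uM in 0.5% DMSO. Cytotoxicity is scored from medium LDH against the vehicle control.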

[2] = Tanguay_ZF_120hpf_MORT_legacy: (Legacy) Oregon State University Tanguay Lab 120 Hour Post-fertilization zebrafish Assay for Mortality (AID 2283633);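 as to AC50: fitted as increase in binary mortality versus DMSO negative control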
How it was run: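 Mortality endpoint from a multiplexed whole-embryo zebrafish screen. Dechorionated wild-type embryos received compound at 6 hpf and remained under static exposure at 28C until 120 hpf, with death noted as a present/absent call.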

[3] = Tanguay_ZF_120hpf_YSE_legacy: (Legacy) Oregon State University Tanguay Lab 120 Hour Post-fertilization zebrafish Assay for Yolk Sac Edema (AID 2283634)
How it was run: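 Readout: presence or absence of yolk sac edema at 120 hpf, fitted upward against DMSO controls. Exposure ran statically from 6 hpf in dechorionated embryos kept at 28C.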

[4] = Tanguay_ZF_120hpf_AXIS_legacy: (Legacy) Oregon State University Tanguay Lab 120 Hour Post-fertilization zebrafish Assay for Body Axis Malformation (AID 2283635)
How it was run: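 Static 6–120 hpf chemical exposure of dechorionated wild-type 5D zebrafish, one per well at 28C; morphology endpoint scored binary at 120 hpf relative to DMSO control.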

[5] = Tanguay_ZF_120hpf_EYE_legacy: (Legacy) Oregon State University Tanguay Lab 120 Hour Post-fertilization zebrafish Assay for Eye Malformation (AID 2283636);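 also: binary presence or absence of eye malformation scored by brightfield in 120 hpf larvae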
How it was run: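 Binary brightfield scoring of eye defects at 120 hpf after static exposure from 6 hpf of single pronase-dechorionated wild-type embryos (28C, 0.64% DMSO). Non-mortality endpoints omitted where embryos died; fit vs DMSO.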

[6] = Tanguay_ZF_120hpf_JAW_legacy: (Legacy) Oregon State University Tanguay Lab 120 Hour Post-fertilization zebrafish Assay for Jaw Malformation (AID 2283638)
How it was run: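 Static waterborne exposure of dechorionated wild-type (Tropical 5D) zebrafish from 6 to 120 hpf at 28C, 0.64% DMSO vehicle; 5uM trimethyltin chloride served as positive control. Jaw morphology recorded as binary at 120 hpf.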

[7] = Tanguay_ZF_120hpf_OTIC_legacy: (Legacy) Oregon State University Tanguay Lab 120 Hour Post-fertilization zebrafish Assay for Otic Vesicle Malformation (AID 2283639)
How it was run: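 Binary scoring of otic vesicle defects at 120 hpf in zebrafish (Tropical 5D) held under static exposure at 28C, sealed and shaded, with final DMSO 0.64%. Embryos dying by 24 or 120 hpf excluded; fitted positively against DMSO.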

[8] = Tanguay_ZF_120hpf_PE_legacy: (Legacy) Oregon State University Tanguay Lab 120 Hour Post-fertilization zebrafish Assay for Pericardial Edema (AID 2283640)
How it was run: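 Read-out is the presence or absence of pericardial edema at 120 hpf under brightfield, with gain of signal fitted against DMSO controls. Larvae (5D wild-type) were statically exposed at 28C with 0.64% final DMSO.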

[9] = Tanguay_ZF_120hpf_BRAI_legacy: (Legacy) Oregon State University Tanguay Lab 120 Hour Post-fertilization zebrafish Assay for Brain Malformation (AID 2283641)
How it was run: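 Brain malformation in Tropical 5D zebrafish was recorded as a binary endpoint after static compound exposure from early development to 120 hpf at 28C. Activity was analysed against DMSO as negative control.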

[10] = Tanguay_ZF_120hpf_SOMI_legacy: (Legacy) Oregon State University Tanguay Lab 120 Hour Post-fertilization zebrafish Assay for Somite Malformation (AID 2283647)
How it was run: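 5D WT zebrafish; chorion removed 4 hpf; 1 embryo/well from 6 hpf; static exposure to 120 hpf, 28C, 0.64% DMSO final. Endpoint: somite malformation, binary, brightfield. Mortality excluded.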

[11] = ATG_XTT_Cytotoxicity: Cytotoxicity Assessment in the Attagene TRANS-FACTORIAL HepG2 Assay (AID 2283584);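 as to AC50: XTT signal for cell number as viability in transfected HepG2 cells; cells exposed to compound for 24 h before reading; active means loss of viability signal versus DMSO baseline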
How it was run: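 Transfect HepG2 with GAL4-UAS reporter units, dose compound, incubate 24 h, then measure viable cell number by XTT. Fit concentration response against DMSO baseline.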

[12] = molecular target: Cellular tumor antigen p53 (Homo sapiens) (UniProt P04637); assay: TOX21_p53_BLA_p2_ratio: Tox21 HCT-116 p53 Agonism Beta-lactamase Assay, Ratio, Phase 2 (AID 2283592)
Cellular tumor antigen p53 (Homo sapiens), sequence (P04637 whole entry, looked up): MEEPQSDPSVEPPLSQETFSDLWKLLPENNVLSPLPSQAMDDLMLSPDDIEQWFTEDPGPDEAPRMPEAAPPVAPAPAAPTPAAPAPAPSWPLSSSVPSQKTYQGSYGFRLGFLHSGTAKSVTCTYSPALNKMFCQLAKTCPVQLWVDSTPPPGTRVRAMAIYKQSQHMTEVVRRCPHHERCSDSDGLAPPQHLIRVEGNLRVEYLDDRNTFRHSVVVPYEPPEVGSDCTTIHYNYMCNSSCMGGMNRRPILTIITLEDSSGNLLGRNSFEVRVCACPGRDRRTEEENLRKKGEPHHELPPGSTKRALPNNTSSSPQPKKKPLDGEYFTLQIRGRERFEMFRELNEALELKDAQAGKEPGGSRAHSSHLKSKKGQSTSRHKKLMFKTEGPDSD
How it was run: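 Cleaved-to-uncleaved substrate ratio (460 vs 530 nm) measured in HCT116 cells with an inducible beta-lactamase reporter linked to p53 activity. Compounds incubated 16 h at 37C before 2 h room-temperature CCF4-AM loading.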

[13] = TOX21_p53_BLA_p3_viability: Viability Assessment in the Tox21 HCT-116 p53 Agonism Beta-lactamase Assay, Phase 3 (AID 2283593);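 also: cells exposed to compound for 16 h before reading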
How it was run: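 Cellular ATP was quantified by CellTiter-Glo luminescence, read after 30 min at room temperature. Beforehand, HCT116 cells (4000/well) received compound 5 h post-seeding, 217-fold diluted from DMSO, then incubated 16 h at 37C.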

[14] = molecular target: Cellular tumor antigen p53 (Homo sapiens) (UniProt P04637); assay: TOX21_p53_BLA_p3_ratio: Tox21 HCT-116 p53 Agonism Beta-lactamase Assay, Ratio, Phase 3 (AID 2283596)
How it was run: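 Cells were seeded at 4000/well, rested 5 h at 37C, then dosed with DMSO compound solutions (217-fold dilution) for 16 h. CCF4-AM substrate was loaded for 2 h at room temperature, and the 460/530 nm emission ratio was fitted for gain of signal versus DMSO.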

[15] = TOX21_p53_BLA_p4_viability: Viability Assessment in the Tox21 HCT-116 p53 Agonism Beta-lactamase Assay, Phase 4 (AID 2283597);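 also: hits lower the luminescence signal meaning cytotoxicity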
How it was run: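 Viability is taken as cellular ATP: after 16 h compound exposure of HCT116 cells and a 2 h room-temperature CCF4-AM substrate step, CellTiter-Glo reagent is added and luminescence is measured 30 min later.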

[16] = molecular target: Cellular tumor antigen p53 (Homo sapiens) (UniProt P04637); assay: TOX21_p53_BLA_p5_ratio: Tox21 HCT-116 p53 Agonism Beta-lactamase Assay, Ratio, Phase 5 (AID 2283599)
How it was run: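 Beta-lactamase reporter ratio (blue 460 nm over green 530 nm, 405 nm excitation) after 2 h CCF4-AM loading, in HCT-116 cells exposed 16 h at 37 C to compounds pinned at 217-fold dilution. Increases relative to DMSO baseline scored.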

[17] = TOX21_p53_BLA_p5_viability: Viability Assessment in the Tox21 HCT-116 p53 Agonism Beta-lactamase Assay, Phase 5 (AID 2283600)
How it was run: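 Viability is taken from cellular ATP content, measured by luciferase luminescence in the same wells after the beta-lactamase ratio read. Cells are seeded at 4000 per well and exposed to DMSO-dissolved compounds, diluted 217-fold, for 16 h.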

[18] = molecular target: Cellular tumor antigen p53 (Homo sapiens) (UniProt P04637); assay: TOX21_p53_BLA_p4_ratio: Tox21 HCT-116 p53 Agonism Beta-lactamase Assay, Ratio, Phase 4 (AID 2283601)
How it was run: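 Signal is the blue/green (460nm/530nm) ratio of cleaved versus uncleaved CCF4-AM substrate, read after 2 h substrate loading. Cells were HCT116 carrying the p53-responsive beta-lactamase reporter, dosed 16 h at 37C, 5% CO2; CellTiter-Glo measured in parallel.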

[19] = Tanguay_ZF_120hpf_SNOU_legacy: (Legacy) Oregon State University Tanguay Lab 120 Hour Post-fertilization zebrafish Assay for Snout Malformation (AID 2283637)
How it was run: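 Binary snout-malformation call at 120 hpf in wild-type 5D embryos, chorion removed by pronase, under static exposure from 6 hpf at 28C (0.64% DMSO). Embryos dying by 24 or 120 hpf excluded.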

[20] = TOX21_p53_BLA_p2_viability: Viability Assessment in the Tox21 HCT-116 p53 Agonism Beta-lactamase Assay, Phase 2 (AID 2283591);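 also: compound exposure lasted 16 h at 37 °C; actives lower the ATP signal meaning cytotoxicity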
How it was run: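 Cytotoxicity readout: CellTiter-Glo ATP luminescence, 30 min at room temperature, after the beta-lactamase read. Cells were HCT116 exposed 16 h at 37C to compounds pin-transferred at 217-fold dilution from DMSO stocks.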

Measured: AC50

O=C(O)CC(O)(CC(=O)O)C(=O)O
inactive: [1] | [2] | [3] | [4] | [5] | [6] | [7] | [8] | [9] | [10]

COC(=O)CCC(=O)OC
inactive: [11] | [12] | [13] | [14] | [15] | [16] | [17] | [18] | [2] | [3] | [4] | [5] | [19] | [6] | [7] | [8] | [9]

Oc1ccccc1O
active: [13] 74.5 µM | [15] 70.9 µM and 46.5 µM | [18] 73.5 µM
inactive: [1] | [20] | [12] | [13] | [14] | [16] | [17] | [18] | [2] | [3] | [4] | [5] | [19] | [8] | [10]

CCCCC(CC)COC(=O)CCCCCCCC(=O)OCC(CC)CCCC (stereo not drawn)
inactive: [11] | [20] | [12] | [13] | [14] | [15] | [16] | [17] | [18] | [2] | [3] | [4] | [5] | [19] | [6] | [7] | [10]

Cc1c(C)c2c(c(C)c1O)CCC(C)(COc1ccc(CC3SC(=O)NC3=O)cc1)O2 (stereo not drawn)
inactive: [17] | [2] | [3] | [4] | [5] | [19] | [6] | [7] | [8] | [9] | [10]
active: [1] 76.3 µM | [20] 74.4 µM and 37.1 µM | [12] 15.4 µM and 28.5 µM | [13] 73.8 µM | [14] 28.1 µM and 26 µM | [15] 66.4 µM and 34.8 µM | [16] 56.1 µM and 34.1 µM | [17] 87 µM | [18] 76 µM and 35.5 µM

C=CCc1ccc(OC)c(OC)c1
inactive: [1] | [20] | [12] | [13] | [14] | [16] | [17] | [18] | [3] | [4] | [5] | [19] | [6] | [7] | [8] | [9] | [10]

COC(=O)[C@H]1[C@H]2C[C@@H]3c4[nH]c5cc(OC)ccc5c4CCN3C[C@H]2C[C@@H](OC(=O)c2cc(OC)c(OC)c(OC)c2)[C@@H]1OC
inactive: [11] | [20] | [12] | [13] | [14] | [15] | [16] | [17] | [18] | [2] | [3] | [4] | [5] | [19] | [6] | [7] | [8] | [9] | [10]

CCN(CC)CCOc1ccc(C(=C(Cl)c2ccccc2)c2ccccc2)cc1
active: [1] 62.5 µM | [11] 28 µM [middle of 5 runs] | [2] 26.9 µM
inactive: [3] | [4] | [5] | [6] | [7] | [8] | [9]

CC(=O)OC1CC(C)OC(C)O1 (stereo not drawn)
inactive: [1] | [11] | [2] | [3] | [4] | [5] | [19] | [6] | [8] | [9] | [10]

CC1=C(C)S(=O)(=O)CCS1(=O)=O
inactive: [11] | [20] | [12] | [14] | [15] | [16] | [18] | [2] | [3] | [4] | [5] | [6] | [7] | [8] | [9] | [10]

CN(C)CCCN(C)CCCN(C)C
inactive: [11] | [12] | [14] | [17] | [18] | [2] | [3] | [4] | [5] | [19] | [6] | [7] | [8] | [9] | [10]

O=Cc1ccccc1C=O
inactive: [1] | [11] | [3] | [4] | [5] | [19] | [7] | [8] | [9] | [10]
active: [2] 4.42 µM

CC(C)NCC(O)c1ccc(O)c(O)c1 (stereo not drawn)
inactive: [2] | [3] | [4] | [5] | [19] | [6] | [7] | [8] | [9]

O=C(NS(=O)(=O)/C=C/c1cccs1)c1ccc(F)cc1Br
inactive: [2] | [3] | [4] | [5] | [19] | [6] | [7] | [8] | [9] | [10]

C/C=C/c1ccc(OC)cc1
inactive: [11] | [2] | [3] | [5] | [19] | [6] | [7] | [8] | [9] | [10]

COc1ccc(C(=O)Nc2nc3ccccc3c(NCc3ccccc3)c2C#N)cc1
active: [12] 60.1 µM | [16] 63.1 µM | [18] 72.8 µM
inactive: [14] | [15] | [2] | [3] | [4] | [19] | [6] | [9]

Cn1cnc2c1c(=O)[nH]c(=O)n2C
inactive: [11] | [2] | [3] | [4] | [5] | [19] | [6] | [7] | [9] | [10]

CC(=O)CC(c1ccccc1)c1c(O)c2ccccc2oc1=O (stereo not drawn)
inactive: [11] | [2] | [3] | [4] | [6] | [10]

CN(C)C(=O)NC1(c2ccccc2)CCN(CC[C@@]2(c3ccc(F)c(F)c3)CN(C(=O)c3ccccc3)CCO2)CC1
active: [15] 65 µM
inactive: [20] | [12] | [14] | [16] | [17] | [18] | [2] | [3] | [4] | [5] | [19] | [6] | [7] | [8] | [10]
